Assay results reported in PubChem BioAssay AID623911 (Vanderbilt High Throughput Screening Facility, 2012).
The campaign covered roughly 2,100 compounds. About 770 (37%) were called active. The list shows a part of the results. Unmarked numbers belong to inactive results.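 The calls were made as follows: active = by-eye trace score of 1 for enhancers or -1 for inhibitors, so actives lie on both sides (some results past the limit were not filed as active); inactive = score 0, or 3 fluorescent, or 4 baseline rise.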

Target: G protein-activated inward rectifier potassium channel 2 (Homo sapiens) + G protein-activated inward rectifier potassium channel 1 (Homo sapiens) (UniProt P48051+P48549)
Experiment: GIRK1/2 thallium flux modulators, retest, confirmation, cell-based, HEK293 rmGlu8/hGIRK1/2, FluoZin-2 (AID 623911)
Details: HEK293 rmGlu8/hGIRK1/2, thallium flux FluoZin-2; actives lie on both sides; glutamate co-added at its EC20 level

G protein-activated inward rectifier potassium channel 2 (Homo sapiens) + G protein-activated inward rectifier potassium channel 1 (Homo sapiens), sequence (P48051 whole entry, looked up): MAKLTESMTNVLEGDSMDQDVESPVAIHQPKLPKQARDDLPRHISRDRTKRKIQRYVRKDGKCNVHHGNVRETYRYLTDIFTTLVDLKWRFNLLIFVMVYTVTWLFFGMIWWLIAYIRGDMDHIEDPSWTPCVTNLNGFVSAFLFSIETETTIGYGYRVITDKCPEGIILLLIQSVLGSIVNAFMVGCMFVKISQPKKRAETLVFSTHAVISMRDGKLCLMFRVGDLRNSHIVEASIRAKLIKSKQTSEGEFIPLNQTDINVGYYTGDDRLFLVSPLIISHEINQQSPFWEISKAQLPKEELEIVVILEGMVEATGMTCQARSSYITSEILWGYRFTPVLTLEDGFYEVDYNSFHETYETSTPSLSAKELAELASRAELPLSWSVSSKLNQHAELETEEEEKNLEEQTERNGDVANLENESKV
G protein-activated inward rectifier potassium channel 2 (Homo sapiens) + G protein-activated inward rectifier potassium channel 1 (Homo sapiens), sequence (P48549 whole entry, looked up): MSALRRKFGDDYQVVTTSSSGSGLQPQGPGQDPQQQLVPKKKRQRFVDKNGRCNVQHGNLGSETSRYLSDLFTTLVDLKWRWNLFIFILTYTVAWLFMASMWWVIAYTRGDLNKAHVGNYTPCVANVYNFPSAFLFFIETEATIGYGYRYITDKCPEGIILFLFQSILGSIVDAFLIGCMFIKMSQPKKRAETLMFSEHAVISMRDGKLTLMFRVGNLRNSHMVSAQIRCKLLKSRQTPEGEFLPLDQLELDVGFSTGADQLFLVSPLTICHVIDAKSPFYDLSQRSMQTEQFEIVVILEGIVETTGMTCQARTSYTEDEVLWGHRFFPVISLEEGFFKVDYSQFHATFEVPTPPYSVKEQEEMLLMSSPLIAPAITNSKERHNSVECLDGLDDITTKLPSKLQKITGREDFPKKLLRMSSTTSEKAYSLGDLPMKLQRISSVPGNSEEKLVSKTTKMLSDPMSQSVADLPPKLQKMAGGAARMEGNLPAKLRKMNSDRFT

Row | Structure (SMILES) | manual score
1 | O=C(CCc1ccccc1)NNC(=S)NC(=O)c1ccc(Cl)cc1 | 1 (active)
2 | O=c1c(O)c(-c2cccs2)oc2ccc(Cl)cc12 | 3
3 | Cc1ccc(C)c(OCC(=O)Nc2nc3ccc([N+](=O)[O-])cc3s2)c1C | 0
4 | CCCCn1c(-c2csc3c2CCC(C)C3)n[nH]c1=S (stereo not given) | 0
5 | CCc1ccc2c(c1)c(N=NC1=NC(=O)CS1)c(O)n2CC | 1 (active)
6 | O=C(Nc1ccc(SC(F)F)cc1)C12CCC(CC1)C2 | 1 (active)
7 | CC(C)c1ccc(-c2noc(C3CCCN(S(C)(=O)=O)C3)n2)cc1 (stereo not given) | 0
8 | CN1CCN(CC(=O)N2c3ccccc3C(C)(c3ccc(Cl)cc3)CC2(C)C)CC1 (stereo not given) | -1 (active)
9 | CCCC1=C(C(=O)OCC)C(c2ccc(F)cc2)n2ncnc2N1 (stereo not given) | 0
10 | Nc1c(C(O)(C(F)(F)F)C(F)(F)F)ccc2ccccc12 | 0
11 | Cn1c(=O)c(NCCc2ccccc2)c2c3c(cccc31)C(=O)c1ccccc1-2 | 3
12 | N=c1oc2ccc3ccccc3c2cc1-c1nc(-c2ccccc2)cs1 | 3
13 | Cc1ccc(C(=O)N/N=C/C2=Cc3ccccc3OC2C)cc1 (stereo not given) | 0
14 | COC(=O)c1[nH]c2ccc(C)cc2c1NC(=O)CCN1CCN(Cc2ccc3c(c2)OCO3)CC1 | -1 (active)
15 | Cc1ccc(C(=O)NNC(=S)NC(=O)c2ccc(Cl)cc2)cc1 | 1 (active)
16 | COc1ccc(C(=O)NC(=S)NNC(=O)CCc2ccccc2)cc1 | 1 (active)
17 | N#CC(C#N)=C1C=C2C=C(N3CCCCCC3)CCC2CC1 (stereo not given) | 3
18 | N/C(=N/O)c1nc(N2CCCC2)nc(N(c2ccccc2)c2ccccc2)n1 | -1 (active)
19 | Cc1nc2nc(Cc3ccccc3)[nH]n2c(=O)c1Cc1ccccc1 | 0
20 | Cc1ccc(C(=O)c2ccc(N3CCOCC3)c(F)c2)cc1 | 0
21 | Cc1ccc(N2CC(C(=O)N/N=C/c3sccc3C)CC2=O)cc1 (stereo not given) | 0.5
22 | Cc1ccc(/C=N/n2c(COc3ccccc3)n[nH]c2=S)s1 | 0
23 | C=CCn1c(SCC(=O)Nc2sccc2C(N)=O)nc2ccc(Cl)cc2c1=O | 0
24 | O=C(COc1ccccc1)NC(=S)Nc1ccc2c3c(cccc13)CC2 | 0.5
25 | Cc1ccc(OCCCC(=O)Nc2nccs2)cc1 | 0
26 | CC(C)CC(=O)NC(=S)N(Cc1ccccc1)Cc1ccccc1 | 1 (active)
27 | Cc1cc(C)n(-c2nnc(C)n2/N=C/c2ccccc2OCc2ccccc2Cl)n1 | -1 (active)
28 | O=C(NNC(=O)c1sccc1-n1cccc1)c1cccc(Cl)c1 | 1 (active)

Row | Structure (SMILES) | manual score
29 | S=C(Nc1ccc(Cl)cc1Cl)Nc1ccccc1Oc1ccccc1 | 0
30 | CCOC(=O)C1=C(C)OC(N)=C(C#N)C1c1cncc(-c2ccc(F)cc2)c1 (stereo not given) | -0.5
31 | CCNC(=S)NNC(=O)c1cccn(Cc2ccc(Cl)cc2)c1=O | 0
32 | Cc1ccc(OCC(=O)NNC(=O)C(=O)NC(C)(C)C)cc1 | 1 (active)
33 | COc1ccc(-c2cc(C(F)(F)F)c3c(n2)sc2c(O)cc(=O)[nH]c23)c(OC)c1 | -0.5
34 | COc1cc(OC)c(-c2c3cc(O)c(=O)cc-3oc3cc(O)c(O)cc23)cc1OC | 3
35 | CC(C)Oc1ccc(C2CC(=O)N(c3ccccc3)C2=O)cc1 (stereo not given) | 0
36 | CCN(CC)S(=O)(=O)c1csc(C(=O)NCc2ccccc2)c1 | 0
37 | CCN(CC)CCCNC(=O)c1cc(-c2ccc(Cl)c(Cl)c2)on1 | -1 (active)
38 | O=C(NC(=S)Nc1nc2ccccc2s1)c1ccco1 | 1 (active)
39 | CC1CCC(n2c(=S)[nH]c3ccccc3c2=O)CC1 (stereo not given) | 0.5
40 | S=C(NN=C1CCCCCC1)Nc1ccc(Cl)cc1 | 0.5
41 | Cc1ccc(-c2cn(-c3ccccc3)c(SCC(=O)NC3CCS(=O)(=O)C3)n2)cc1C (stereo not given) | 0
42 | C=CCn1c(N)c(C(=O)OC(C)(C)C)c2nc3ccccc3nc21 | 0
43 | O=c1c2ccccc2nc(-c2ccccc2)n1/N=C/c1ccc([N+](=O)[O-])cc1 | 0
44 | Cc1cccc(NC(=S)NC(=O)c2cc(-c3ccccc3)nc3ccccc23)c1 | 0
45 | CCCCOc1ccc(C(=O)NNC(=S)NC(=O)CC)cc1 | 1 (active)
46 | CCCCCC/C(C)=C1/SC(=S)NC1=O | 1 (active)
47 | CC(C)N(C(=O)CN(C#N)c1nc(N(C)C)nc(N(C)C)n1)c1ccccc1 | 0
48 | O=C(NC(=S)N1CCc2ccccc21)c1ccccc1Br | 1 (active)
49 | O=C1CC(C(F)(F)C(F)(F)C(F)(F)F)=Nc2ccccc2N1 | 0
50 | Cc1ccccc1C(=O)Nc1nc(=S)ss1 | 0
51 | COc1cc2c(C(=O)N3CCN(C4CCCCC4)CC3)cn(CC(C)C)c(=O)c2cc1OC | -1 (active)
52 | CCCCCNc1nc(-c2ccccc2)cs1 | 0
53 | CCc1nc(SCC(=O)Nc2nnc(CC)s2)c2c(C)c(C)sc2n1 | 0
54 | Oc1[nH]c2c(Cl)cc(Cl)cc2c1N=NC(=S)NCC1CCCO1 (stereo not given) | 1 (active)
55 | CCc1nnc(NC(=O)CSc2nnc(C3CCCCC3)n2-c2cccc(Cl)c2)s1 | 0
